Several values for one entry are separate records, joined by “and”; a condition that tells them apart may be missing. Equal entries are not always repeated. Results filed as inconclusive are left out. Entries that show only a call come without a potency. A structure can be active in one record and inactive in another. Activity calls are given as the source filed them. The call rests on the fitted dose curve; in most records, active means well fitted curve in the direction sought with a large enough effect in the repeat runs; inconclusive means weak or mixed curves; inactive means no such curve, though single readings can be large; an effect the other way counts as inactive or inconclusive.
Tests used:
[1] = qHTS RealTime-Glo MT Cell Viability Assay in HEK293 cells - 16 hour (AID 1224872); further: top concentration of the series differs between compounds; nearly all actives have a fitted effect of over 50% in size
How it was run: (§1)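 Homogeneous bioluminescent viability format in HEK293 cells (600 cells/well). Following 5 h at 37 C/5% CO2, 23 nL compound was pintooled; the signal was measured repeatedly during 40 h incubation.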

[2] = qHTS RealTime-Glo MT Cell Viability Assay in HepG2 cells - 8 hour (AID 1224873); further: nearly all actives have a fitted effect of over 55% in size
How it was run: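 HepG2 cells (600/well) mixed with RealTime-Glo MT reagent, settled 5 h at 37 C/5% CO2 before compound addition. Nonlytic NanoLuc luminescence from viable-cell prosubstrate reduction read repeatedly during 40 h treatment at 37 C.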

[3] = A CellTox Green Cytotoxicity Assay to monitor cytotoxicity in HepG2 cells - 16 hour (AID 1224876); further: nearly all actives have a fitted effect of over 45% in size; further: potency means the concentration at half of the fitted maximal effect
How it was run: (§2)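 Cells and non-lytic dye reagent are dispensed together (600 HepG2 cells/well) and incubated 5 h before DMSO compound transfer. Kinetic fluorescence is then recorded in the same wells during 40 h at 37 C.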

[4] = A CellTox Green Cytotoxicity Assay to monitor cytotoxicity in HepG2 cells - 24 hour (AID 1224878); further: nearly all actives have a fitted effect of over 45% in size; further: potency means the concentration at half of the fitted maximal effect
How it was run: as §2

[5] = A CellTox Green Cytotoxicity Assay to monitor cytotoxicity in HepG2 cells - 40 hour (AID 1224879); further: nearly all actives have a fitted effect of over 40% in size; further: potency means the concentration at half of the fitted maximal effect
How it was run: as §2

[6] = qHTS RealTime-Glo MT Cell Viability Assay in HEK293 cells - 0 hour (AID 1224880); further: top concentration of the series differs between compounds; nearly all actives have a fitted effect of over 45% in size
How it was run: (§3)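 Real-time viability in HEK293: signal arises when living cells convert a prosubstrate for NanoLuc in the medium, so luminescence tracks viable cell number. Compound (23 nL, DMSO) added 5 h post-seeding; kinetic reads at 0–40 h, 37 C.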

[7] = A CellTox Green Cytotoxicity Assay to monitor cytotoxicity in HEK293 cells - 32 hour (AID 1224881); further: nearly all actives have a fitted effect of over 40% in size
How it was run: (§4)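 Cells (HEK293, 600/well) and dye reagent are dispensed together. After 5 h at 37 C, 23 nL compound is pinned in. Plates stay at 37 C for 40 h with fluorescence read at 0h, 8h, 16h, 24h, 32h and 40h.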

[8] = A CellTox Green Cytotoxicity Assay to monitor cytotoxicity in HepG2 cells - 0 hour (AID 1224882); further: nearly all actives have a fitted effect of over 35% in size
How it was run: as §2

[9] = A CellTox Green Cytotoxicity Assay to monitor cytotoxicity in HepG2 cells - 32 hour (AID 1224883); further: nearly all actives have a fitted effect of over 50% in size; further: potency means the concentration at half of the fitted maximal effect
How it was run: as §2

[10] = A CellTox Green Cytotoxicity Assay to monitor cytotoxicity in HEK293 cells - 8 hour (AID 1224884); further: nearly all actives have a fitted effect of over 35% in size
How it was run: as §4

[11] = qHTS RealTime-Glo MT Cell Viability Assay in HepG2 cells - 16 hour (AID 1224885); further: nearly all actives have a fitted effect of over 50% in size
How it was run: (§5)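 Cell number in HepG2 cultures estimated from NanoLuc luminescence generated by metabolic reduction of a prosubstrate by living cells. The homogeneous, nonlytic format allowed repeated reads at 0, 8, 16, 24, 32 and 40 h of compound exposure.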

[12] = qHTS RealTime-Glo MT Cell Viability Assay in HEK293 cells - 8 hour (AID 1224887); further: top concentration of the series differs between compounds; nearly all actives have a fitted effect of over 50% in size
How it was run: as §3

[13] = A CellTox Green Cytotoxicity Assay to monitor cytotoxicity in HEK293 cells - 16 hour (AID 1224888); further: nearly all actives have a fitted effect of over 35% in size
How it was run: as §4

[14] = qHTS RealTime-Glo MT Cell Viability Assay in HepG2 cells - 0 hour (AID 1224889); further: nearly all actives have a fitted effect of over 50% in size; further: potency means the concentration at half of the fitted maximal effect
How it was run: as §5

[15] = A CellTox Green Cytotoxicity Assay to monitor cytotoxicity in HepG2 cells - 8 hour (AID 1224890); further: nearly all actives have a fitted effect of over 45% in size
How it was run: as §2

[16] = qHTS assay to identify small molecule antagonists of the estrogen receptor alpha (ER-alpha) signaling pathway using the BG1 cell line in the presence of 0.1 nM 17-beta-estradiol - cell viability counter screen (AID 1259241); further: nearly all actives have a fitted effect of over 40% in size; further: potency means the concentration at half of the fitted maximal effect
How it was run: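 In this screen, hormone-deprived VM7Luc4E2 cells were seeded at 4,000 per well, dosed with compound and 0.1 nM estradiol final, and incubated 22 hr at 37C and 5% CO2; fluorogenic live-cell protease signal reported viability.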

[17] = A CellTox Green Cytotoxicity Assay to monitor cytotoxicity in HEK293 cells - 24 hour (AID 1224875)
How it was run: as §4

[18] = qHTS RealTime-Glo MT Cell Viability Assay in HepG2 cells - 32 hour (AID 1224877); further: nearly all actives have a fitted effect of over 55% in size
How it was run: as §5

[19] = qHTS RealTime-Glo MT Cell Viability Assay in HEK293 cells - 24 hour (AID 1224886)
How it was run: as §1

## Cc1ccc(O)cc1
[1]
  Potency: inactive
[2]
  outcome: inactive
[3]
  Potency: inactive
[4]
  Potency: inactive
[5]
  Potency: inactive
[6]
  Potency: inactive
[7]
  Potency: inactive
[8]
  Potency: inactive
[9]
  Potency: inactive
[10]
  Potency: inactive
[11]
  Potency: inactive
[12]
  Potency: inactive
[13]
  Potency: inactive
[14]
  Potency: inactive
[15]
  Potency: inactive
[16]
  Potency: inactive

## O=S(=O)(O)NC1CCCCC1
[1]
  Potency: inactive
[2]
  outcome: inactive
[17]
  Potency: inactive
[3]
  Potency: inactive
[18]
  Potency: inactive
[4]
  Potency: inactive
[5]
  Potency: inactive
[6]
  Potency: inactive
[7]
  Potency: inactive
[8]
  Potency: inactive
[9]
  Potency: inactive
[10]
  Potency: inactive
[11]
  Potency: inactive
[12]
  Potency: inactive
[13]
  Potency: inactive
[14]
  Potency: inactive
[15]
  Potency: inactive
[16]
  Potency: inactive

## CC(O)CN(CCN(CC(C)O)CC(C)O)CC(C)O (configuration not stated)
[1]
  Potency: inactive
[2]
  outcome: inactive
[3]
  Potency: inactive
[18]
  Potency: inactive
[4]
  Potency: inactive
[5]
  Potency: inactive
[6]
  Potency: inactive
[7]
  Potency: inactive
[8]
  Potency: inactive
[9]
  Potency: inactive
[10]
  Potency: inactive
[11]
  Potency: inactive
[12]
  Potency: inactive
[14]
  Potency: inactive
[15]
  Potency: inactive
[16]
  Potency: inactive

## O=C(O)c1[nH]n(-c2ccc(S(=O)(=O)O)cc2)c(=O)c1N=Nc1ccc(S(=O)(=O)O)cc1
[1]
  Potency: inactive
[2]
  outcome: inactive
[3]
  Potency: inactive
[4]
  Potency: inactive
[5]
  Potency: inactive
[6]
  Potency: inactive
[7]
  Potency: inactive
[8]
  Potency: inactive
[9]
  Potency: inactive
[10]
  Potency: inactive
[11]
  Potency: inactive
[12]
  Potency: inactive
[13]
  Potency: inactive
[14]
  Potency: inactive
[15]
  Potency: inactive
[16]
  Potency: 48.7 µM (active) and 28.6 µM (active)

## O=C(O)CCCCC(=O)O
[1]
  Potency: inactive
[2]
  outcome: inactive
[3]
  Potency: inactive
[4]
  Potency: inactive
[5]
  Potency: inactive
[6]
  Potency: inactive
[7]
  Potency: inactive
[8]
  Potency: inactive
[9]
  Potency: inactive
[10]
  Potency: inactive
[11]
  Potency: inactive
[12]
  Potency: inactive
[13]
  Potency: inactive
[14]
  Potency: inactive
[15]
  Potency: inactive
[16]
  Potency: inactive

## O=c1cc[nH]c(=S)[nH]1
[1]
  Potency: inactive
[2]
  outcome: inactive
[17]
  Potency: inactive
[3]
  Potency: inactive
[4]
  Potency: inactive
[5]
  Potency: inactive
[6]
  Potency: inactive
[7]
  Potency: inactive
[8]
  Potency: inactive
[9]
  Potency: inactive
[10]
  Potency: inactive
[11]
  Potency: inactive
[19]
  Potency: inactive
[12]
  Potency: inactive
[13]
  Potency: inactive
[14]
  Potency: inactive
[15]
  Potency: inactive
[16]
  Potency: inactive

## O=C(O)c1cccnc1
[1]
  Potency: inactive
[2]
  outcome: inactive
[3]
  Potency: inactive
[18]
  Potency: inactive
[4]
  Potency: inactive
[5]
  Potency: inactive
[6]
  Potency: inactive
[7]
  Potency: inactive
[8]
  Potency: inactive
[9]
  Potency: inactive
[10]
  Potency: inactive
[11]
  Potency: inactive
[12]
  Potency: inactive
[13]
  Potency: inactive
[14]
  Potency: inactive
[15]
  Potency: inactive
[16]
  Potency: inactive

## CC(O)CO (configuration not stated)
[1]
  Potency: inactive
[2]
  outcome: inactive
[3]
  Potency: inactive
[4]
  Potency: inactive
[5]
  Potency: inactive
[6]
  Potency: inactive
[7]
  Potency: inactive
[8]
  Potency: inactive
[9]
  Potency: inactive
[10]
  Potency: inactive
[11]
  Potency: inactive
[12]
  Potency: inactive
[13]
  Potency: inactive
[14]
  Potency: inactive
[15]
  Potency: inactive
[16]
  Potency: inactive

## NS(=O)(=O)c1cc(C(=O)O)c(NCc2ccco2)cc1Cl
[1]
  Potency: inactive
[2]
  outcome: inactive
[17]
  Potency: inactive
[3]
  Potency: 22 µM (active) and inactive
[4]
  Potency: 17.4 µM (active) and inactive
[5]
  Potency: 19.6 µM (active) and inactive
[6]
  Potency: inactive
[7]
  Potency: inactive
[8]
  Potency: inactive
[9]
  Potency: 19.6 µM (active) and inactive
[10]
  Potency: inactive
[11]
  Potency: inactive
[13]
  Potency: inactive
[14]
  Potency: inactive
[15]
  Potency: inactive
[16]
  Potency: inactive

## C[C@]12C=CC(=O)C=C1CC[C@@H]1[C@@H]2[C@@H](O)C[C@@]2(C)[C@H]1CC[C@]2(O)C(=O)CO
[1]
  Potency: inactive
[2]
  outcome: inactive
[17]
  Potency: inactive
[3]
  Potency: inactive
[4]
  Potency: inactive
[5]
  Potency: inactive
[6]
  Potency: inactive
[7]
  Potency: inactive
[8]
  Potency: inactive
[9]
  Potency: inactive
[10]
  Potency: inactive
[11]
  Potency: inactive
[12]
  Potency: inactive
[13]
  Potency: inactive
[14]
  Potency: 21.6 µM (active) and 19.5 µM (active)
[15]
  Potency: inactive
[16]
  Potency: inactive

## O=C(O)c1cccc([N+](=O)[O-])c1
[1]
  Potency: inactive
[2]
  outcome: inactive
[3]
  Potency: inactive
[18]
  Potency: inactive
[4]
  Potency: inactive
[5]
  Potency: inactive
[6]
  Potency: inactive
[7]
  Potency: inactive
[8]
  Potency: inactive
[9]
  Potency: inactive
[10]
  Potency: inactive
[11]
  Potency: inactive
[12]
  Potency: inactive
[13]
  Potency: inactive
[14]
  Potency: inactive
[15]
  Potency: inactive
[16]
  Potency: inactive

## N=C(N)c1ccc(OCCCCCOc2ccc(C(=N)N)cc2)cc1
[2]
  outcome: inactive
[3]
  Potency: inactive
[18]
  Potency: inactive
[4]
  Potency: inactive
[5]
  Potency: 48.8 µM (active) and inactive
[6]
  Potency: inactive
[7]
  Potency: inactive
[8]
  Potency: inactive
[9]
  Potency: 48.8 µM (active) and inactive
[10]
  Potency: inactive
[11]
  Potency: inactive
[12]
  Potency: inactive
[13]
  Potency: inactive
[14]
  Potency: inactive
[15]
  Potency: inactive
[16]
  Potency: inactive

## CCCCC(CC)COC(=O)/C=C/c1ccc(OC)cc1 (configuration not stated)
[1]
  Potency: inactive
[2]
  outcome: inactive
[3]
  Potency: inactive
[18]
  Potency: inactive
[4]
  Potency: inactive
[5]
  Potency: inactive
[6]
  Potency: inactive
[7]
  Potency: inactive
[8]
  Potency: inactive
[9]
  Potency: inactive
[10]
  Potency: inactive
[11]
  Potency: inactive
[19]
  Potency: inactive
[12]
  Potency: inactive
[13]
  Potency: inactive
[14]
  Potency: inactive
[15]
  Potency: inactive
[16]
  Potency: inactive

— PubChem BioAssay (Tox21)
